Among the data in PubChem BioAssay (NCI) are growth values, retold here.

Each structure is given as a SMILES string. The panel holds about 83,000 compounds, 20% with a hit somewhere; the sample as a whole holds those more often.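 Single-concentration screen, 48 h exposure, 96-well plates. Endpoint: percent growth. Below 10 = active.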 Unmarked numbers belong to inactive results. Activity calls are given as the source filed them.

Among the test systems are HCT-15 colon; HT29 colon; SNB-75 CNS; SNB-19 CNS; U251 CNS; PC-3 prostate; SK-MEL-5 melanoma; UACC-62 melanoma; LOX IMVI melanoma; SK-MEL-28 melanoma; SK-MEL-2 melanoma; EKVX NSCLC; SN12C renal; UO-31 renal; TK-10 renal; ACHN renal; CAKI-1 renal; A498 renal; CCRF-CEM leukemia; MOLT-4 leukemia.
Common to all, as to experiment: NCI-60 one-dose screen, 48 h (100 = growth as untreated, 0 = no growth, -100 = all killed)
Conditions in all cases: 10 µM unless noted

Regarding `CCNC(=O)Oc1ccc(/C(=C(/C)Cc2ccc(OC)cc2)c2ccc(OCCN3CCCC3)cc2)cc1`, the growth was 45.9% in the assay with HCT-15 colon; 7.46% (active) in the assay on HT29 colon; 73.8% in the assay with SNB-75 CNS; 80.4% with SNB-19 CNS; 54.3% in the assay on U251 CNS; 66.4% in the assay with PC-3 prostate. For the same compound, the growth was 57.7% with SK-MEL-5 melanoma; 69.1% with UACC-62 melanoma; 60.8% in the assay on LOX IMVI melanoma; 66.1% in the assay on SK-MEL-28 melanoma; 110% with SK-MEL-2 melanoma; 76.2% in the assay on EKVX NSCLC. The growth is 75.6% in the assay on SN12C renal; 57.8% with UO-31 renal; 88.1% with TK-10 renal; 92.4% in the assay on ACHN renal; 82.3% in the assay on CAKI-1 renal; 91.9% with A498 renal. Besides, the growth in the assay with CCRF-CEM leukemia was 45.8%; in the assay with MOLT-4 leukemia, 31.6%.

Regarding `O=C1Nc2ccccc2C2c3cccn3-c3ccccc3N12` (stereo not given), the growth with HCT-15 colon is 53.9%; with HT29 colon, 31.7%; in the assay on SNB-75 CNS, 40%; with SNB-19 CNS, 88.9%; in the assay on U251 CNS, 60.2%; in the assay with PC-3 prostate, 66.9%. The growth with SK-MEL-5 melanoma is 80%; with UACC-62 melanoma it was 57.6%; in the assay on LOX IMVI melanoma, 74.2%; with SK-MEL-28 melanoma it was 94.1%; in the assay on SK-MEL-2 melanoma, 52%; with EKVX NSCLC it was 81.8%. Moreover, the growth in the assay with SN12C renal is 90.3%; in the assay on UO-31 renal it was 70.4%; in the assay with TK-10 renal, 73.1%; in the assay on ACHN renal, 94.8%; in the assay on CAKI-1 renal it was 80.8%; with A498 renal, 73.9%. The values for the growth with CCRF-CEM leukemia and in the assay with MOLT-4 leukemia were 80.9% and 77.5%, respectively.

Regarding `CC(C)CCSc1nc(Nc2ccccc2)c(C#N)c(-c2ccccc2)n1`, the growth with HCT-15 colon is 55.3%; in the assay with HT29 colon, 50.7%; in the assay with SNB-75 CNS it was -10.1% (active); with SNB-19 CNS, 19.3%; in the assay on U251 CNS, 2.98% (active); with PC-3 prostate it was 68.8%. The growth in the assay with SK-MEL-5 melanoma was 95.2%; in the assay with UACC-62 melanoma, 89.9%; with LOX IMVI melanoma, 25.5%; in the assay on SK-MEL-28 melanoma, 82.1%; in the assay with SK-MEL-2 melanoma it was 81.4%; in the assay with EKVX NSCLC, 14.7%. In addition, the growth is 27.1% in the assay with SN12C renal; 12.9% in the assay on UO-31 renal; 24.7% with TK-10 renal; -21.2% (active) in the assay on ACHN renal; 26.8% in the assay on CAKI-1 renal; -8.82% (active) in the assay on A498 renal. Further, the growth in the assay with CCRF-CEM leukemia is 54.9%; in the assay with MOLT-4 leukemia, 80.7%.

For `CCOC(=O)c1c2c(n3ccccc13)C(=O)c1ncccc1C2=O`, the growth is 22.4% in the assay with HCT-15 colon; 47.6% with HT29 colon; 34.3% with SNB-75 CNS; 16.5% in the assay on SNB-19 CNS; 0.0106% (active) with U251 CNS; 19.9% in the assay on PC-3 prostate. Also, the growth with SK-MEL-5 melanoma was -17.8% (active); in the assay with UACC-62 melanoma, -25.8% (active); in the assay on LOX IMVI melanoma it was 0.56% (active); with SK-MEL-28 melanoma, 28.9%; in the assay with SK-MEL-2 melanoma, 65.6%; in the assay with EKVX NSCLC it was 40.4%. Moreover, the growth is 10.3% with SN12C renal; 1.86% (active) with UO-31 renal; 38.4% in the assay on TK-10 renal; 7.49% (active) in the assay on ACHN renal; 9.11% (active) in the assay with CAKI-1 renal; 30.7% in the assay on A498 renal. In addition, the growth was 32.1% with CCRF-CEM leukemia and 31.9% in the assay on MOLT-4 leukemia.

Take `O=C(OC[C@@H]1CO1)c1cccc2c(=O)c3ccccc3[nH]c12`: the growth in the assay with HCT-15 colon was -5.09% (active); in the assay on HT29 colon it was -7.33% (active); in the assay on SNB-75 CNS it was -88.2% (active); in the assay on SNB-19 CNS, -7.9% (active); in the assay with U251 CNS it was -15.7% (active); in the assay with PC-3 prostate, -21.1% (active). The growth with SK-MEL-5 melanoma is -90.9% (active); in the assay with UACC-62 melanoma it was -89.2% (active); in the assay on LOX IMVI melanoma it was -78.1% (active); in the assay with SK-MEL-28 melanoma, -62.6% (active); with SK-MEL-2 melanoma, -70.8% (active); with EKVX NSCLC it was -16.8% (active). Also, the growth in the assay on SN12C renal is -46.9% (active); with UO-31 renal, -20.7% (active); in the assay on TK-10 renal, -6.41% (active); in the assay with ACHN renal it was -41.2% (active); with CAKI-1 renal, -13.2% (active); in the assay with A498 renal it was -44.4% (active). For the same compound, the growth is 2.83% (active) in the assay on CCRF-CEM leukemia and 1.32% (active) in the assay with MOLT-4 leukemia.

With `CC(=O)N/C(=C1/OC(C(O)C(O)C(O)CO)CN1C)[P+](c1ccccc1)(c1ccccc1)c1ccccc1` (stereo not given), the growth was 98.5% with HCT-15 colon; 115% in the assay on HT29 colon; 75.3% in the assay on SNB-75 CNS; 91.2% in the assay with SNB-19 CNS; 98% with U251 CNS; 98.2% in the assay with PC-3 prostate. The growth in the assay on SK-MEL-5 melanoma was 95.5%; in the assay with UACC-62 melanoma it was 98.6%; in the assay with LOX IMVI melanoma, 98.2%; in the assay on SK-MEL-28 melanoma, 106%; in the assay with SK-MEL-2 melanoma it was 99.5%; in the assay with EKVX NSCLC, 90.3%. In addition, the growth with SN12C renal is 96.2%; in the assay with UO-31 renal it was 79.4%; in the assay on TK-10 renal, 104%; in the assay on ACHN renal, 100%; in the assay on CAKI-1 renal it was 90.6%; in the assay with A498 renal, 120%. Moreover, the growth was 97.1% with CCRF-CEM leukemia and 102% in the assay on MOLT-4 leukemia.

With `CC1(C)CC2=C3C=C[C@@H]4[C@@]5(C)CC[C@H](O)C(C)(C)[C@@H]5CC[C@@]4(C)[C@]3(C)CC[C@@]2(C(=O)O)CC1=O`, the growth is 28% in the assay on HCT-15 colon; 35.7% with HT29 colon; 16.8% in the assay on SNB-75 CNS; 68.9% in the assay on SNB-19 CNS; 32.3% in the assay on U251 CNS; 45% with PC-3 prostate. Further, the growth in the assay on SK-MEL-5 melanoma was 25.3%; in the assay with UACC-62 melanoma, 53.6%; in the assay on LOX IMVI melanoma, 46.9%; with SK-MEL-28 melanoma, 30.9%; with SK-MEL-2 melanoma it was 37.1%; with EKVX NSCLC, 61.4%. Further, the growth in the assay with SN12C renal was 54.4%; in the assay with UO-31 renal, 16.5%; in the assay on TK-10 renal, 33.5%; in the assay on ACHN renal, 13%; with CAKI-1 renal, 28.2%; with A498 renal it was 57%. In addition, the growth was 25.2% in the assay on CCRF-CEM leukemia and 44.2% in the assay on MOLT-4 leukemia.

As to `COc1ccc(NC(=O)c2sc3nc(C)c(C(O)c4ccccc4)cc3c2N)cc1` (stereo not given), the growth is 24.9% in the assay on HCT-15 colon; 13.1% in the assay with HT29 colon; 20.3% with SNB-75 CNS; 28.6% with SNB-19 CNS; 17.8% with U251 CNS; 23.4% in the assay on PC-3 prostate. Besides, the growth in the assay with SK-MEL-5 melanoma was 23.2%; in the assay with UACC-62 melanoma, 26.2%; with LOX IMVI melanoma it was 55.1%; in the assay on SK-MEL-28 melanoma, 57%; in the assay with SK-MEL-2 melanoma it was 46.5%; with EKVX NSCLC, 40.4%. Also, the growth in the assay on SN12C renal is 36.1%; with UO-31 renal it was 43.4%; in the assay with TK-10 renal, 52.6%; in the assay with ACHN renal it was 45.2%; with CAKI-1 renal, 42.4%; in the assay with A498 renal it was -1.83% (active). For the same compound, the growth in the assay with CCRF-CEM leukemia is 7.85% (active); in the assay with MOLT-4 leukemia, 12.5%.
